Screening data from PubChem.
A selection: hits, their analogues and other compounds. The true share with any hit is near 3.3%.
Tau fluor counter: Counterscreen qHTS for Inhibitors of Tau Fibril Formation, Fluorescence Polarization | tau K18 P301L Alexa594 fluorescence, heparin fibrillization | actives 0.93% (n = 280,000) | Potency, µM (series often up to 57.7 µM); note: nearly all actives have a fitted effect of over 55% in size
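Human K18 P301L tau (15 uM unlabeled plus 0.24 uM Alexa 594-labeled, final) in 100 mM sodium acetate pH 7 was mixed with compound and 20 uM heparin and incubated 6 hr at 37 C.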
NPSR antagonist: qHTS Assay for Antagonists of the Neuropeptide S Receptor: cAMP Signal Transduction. CHO-NPSR cells, cAMP TR-FRET, antagonist mode. AID 1461, 2008. actives 1% (n = 220,000). Potency, µM (series often up to 38.3 µM), hits mostly inhibitors. Q6W5P4; note: nearly all actives have a fitted effect of over 50% in size
Target sequence (Q6W5P4 whole entry, looked up): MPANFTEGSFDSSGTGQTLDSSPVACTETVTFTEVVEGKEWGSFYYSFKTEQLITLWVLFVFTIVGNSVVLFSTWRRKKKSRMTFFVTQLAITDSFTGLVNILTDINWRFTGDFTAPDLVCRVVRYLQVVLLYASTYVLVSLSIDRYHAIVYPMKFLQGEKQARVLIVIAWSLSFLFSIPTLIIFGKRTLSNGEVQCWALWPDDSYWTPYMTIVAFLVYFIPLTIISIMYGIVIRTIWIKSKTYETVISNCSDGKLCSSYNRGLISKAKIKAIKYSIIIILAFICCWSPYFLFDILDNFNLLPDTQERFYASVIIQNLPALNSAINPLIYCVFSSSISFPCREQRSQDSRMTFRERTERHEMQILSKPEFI
Tau fibril FP: qHTS for Inhibitors of Tau Fibril Formation, Fluorescence Polarization; Potency, µM (titrated, usually from 57.7 µM), most hits filed as inhibitors; K18 P301L tau heparin fibrillization, Alexa594 FP, 6 h; AID 1468, 2008; actives 0.39% (n = 280,000); note: nearly all actives have a fitted effect of over 55% in size
Target sequence (P10636 561-689 P618L limits assumed): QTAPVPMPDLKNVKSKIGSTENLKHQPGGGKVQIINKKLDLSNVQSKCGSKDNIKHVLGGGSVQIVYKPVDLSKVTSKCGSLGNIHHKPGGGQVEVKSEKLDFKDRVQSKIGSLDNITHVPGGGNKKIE
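Heparin (20 uM) drove fibril formation of recombinant tau K18 P301L, 15 uM unlabeled with 0.24 uM Alexa 594 label, for 6 hr at 37 C in 100 mM sodium acetate pH 7. Fluorescence polarization (555/632 nm) read 1 hr after 30 uM ThT.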
Tau fibril ThT: qHTS for Inhibitors of Tau Fibril Formation, Thioflavin T Binding; Microtubule-associated protein tau (Homo sapiens), P10636; recombinant tau K18 P301L (four-repeat tau fragment), heparin-induced fibrillization, ThT fluorescence; Potency, µM (highest dose often 57.4 µM), hits mostly inhibitors; actives 2.1% (n = 270,000); AID 1460, 2008; note: nearly all actives have a fitted effect of over 55% in size
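In this qHTS, human K18 P301L tau is incubated with compound and heparin for 6 hr at 37 C, and Thioflavin T fluorescence then reports fibril load.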
Luc counter: Counterscreen for Luciferase (Kinase-Glo TM) Inhibition; Luciferin 4-monooxygenase (Photuris pensylvanica), Q27757; Potency, µM (top dose mostly 38.3 µM), usual class: inhibitors; Kinase-Glo luciferase, ATP luminescence, 8 min; AID 1379, 2008; actives 0.28% (n = 200,000); note: nearly all actives have a fitted effect of over 60% in size
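Compounds were added to a substrate mix at pH 7.2 (50 mM imidazole, 10 uM ATP, within the enzyme's linear range), followed by Kinase-Glo detection reagent; luminescence was measured after 8 minutes at ambient temperature.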
Hits are given with their value; – = inactive; ? = inconclusive; · = no result shown; [ ] = remark or other dose. Calls come from the whole dose curve; as a rule, active = well fitted curve in the direction sought with a large enough effect; inconclusive = small, poorly fitted or top-dose-only effect, or another doubt; inactive = no such curve, though single readings can be large; an effect the other way counts as inactive or inconclusive.

SMILES | Tau fluor counter | NPSR antagonist | Tau fibril FP | Tau fibril ThT | Luc counter
COc1ccc(NC(=O)Cn2nc(SC)c(S(=O)(=O)c3ccc(C)cc3)c2N)cc1OC | – | · | – | – | ·
O=C(Nc1cc(-c2nc3ccccc3s2)ccc1Cl)c1cc2ccccc2o1 | – | · | – | – | ·
O=C(N/N=C/c1ccc2c(c1)OCO2)c1ccccn1 | – | – | – | – | 10µM
COc1ccc(/C=C(\C#N)c2nc3ccccc3n2C)c(OC)c1 | ? | · | – | 14µM | ·
O=C1CSC2=NCN(c3ccc4c(c3)OCO4)CN12 | – | – | – | ? | –
Cc1ccc(C)c(NC(=O)N2CC=C(c3c[nH]c4ccccc34)CC2)c1 | 25µM[quencher] | · | – | ? | ·
CN(C)c1ccc(SC#N)cc1 | ? | – | ? | 10µM | ·
CC(=O)Nc1sc(N/N=C\c2cccc(Cl)c2)nc1-c1cccs1 | ? | – | – | 10µM | –
C[C@@H]1C=C[C@](Cc2ccccc2)(C(=O)NCCN2CCOCC2)N1C(=O)c1ccccc1 | – | · | – | – | –
Cn1c(=O)c2cc(S(=O)(=O)NC(Cc3ccccc3)C(=O)Nc3ccc(F)cc3)ccc2n(C)c1=O (stereo not drawn) | – | · | – | – | ·
O=C(NCCc1ccccc1)c1cc(-c2ccc(Cl)cc2)on1 | – | · | – | – | ·
COc1ccc(-c2cc([C@H](O)C3CCCCN3)c3ccccc3n2)cc1 (stereo partly drawn) | · | · | · | · | –[7.66 µM]
Nc1[nH]n(-c2ccccc2)c(=O)c1N=Nc1ccccc1[N+](=O)[O-] | ? | – | – | ? | –
C/C(=N\NC(=S)NC1CCCCC1)c1c(F)cccc1F | – | 1µM | – | – | –
Cc1c(N=Nc2c(-c3ccc([N+](=O)[O-])cc3)[nH]n(C(N)=S)c2=O)cccc1[N+](=O)[O-] | ? | – | ? | 8.9µM | –
Cc1sc(N/N=C/c2cccnc2)nc1-c1ccc(Cl)cc1 | ? | – | – | ? | –
CCC(=O)O[C@@]1(C(=O)CCl)C(C)CC2C3CCC4=CC(=O)C=C[C@@]4(C)[C@]3(F)C(O)C[C@]21C (stereo partly drawn) | – | · | – | – | –
COc1cc(/C=C2\SC(=S)NC2=O)ccc1OS(=O)(=O)c1ccccc1 | ? | – | – | 16µM | –
Fc1ccc(N2CCN(C3=Nc4cccc5cccc3c45)CC2)cc1 | – | ? | – | 4.5µM | –
COc1cccc(/C=N/Nc2ccc(C(=O)O)cc2)c1O | – | – | – | ? | 8.91µM
COc1ccc(CCNC(=O)C(=O)c2c[nH]c3ccccc23)cc1 | – | · | – | – | ·
CN1CCc2cc3c(cc2C(=O)Cc2ccc4c(c2C1)OCO4)OCO3 | – | · | – | – | –
COc1cc(-n2nc(C)c3c2OC(N)=C(C#N)C3c2ccccc2)c(Cl)c(Br)c1O (stereo not drawn) | ? | – | – | 3.5µM | –
Cc1ccc(C)c(N2CCN(C(=O)CN3C(=O)COc4ccc(S(=O)(=O)N5CCC(C)CC5)cc43)CC2)c1 | – | · | – | – | ·
O=C1CC(/C=C/c2ccc([N+](=O)[O-])cc2)=Nc2ccccc2N1 | ? | – | – | 4µM | ·
SMILES | Tau fluor counter | NPSR antagonist | Tau fibril FP | Tau fibril ThT | Luc counter
COCCNC(=O)c1ccc(-n2c(-c3ccccc3)cc3c2CCC(C)C3)cc1 (stereo not drawn) | ? | · | – | – | ·
CCOC(=O)c1sc(NC(=O)c2cc(-c3ccc(C)cc3)nc3ccccc23)c(C#N)c1C | – | – | ? | ? | –
COc1ccc(OC)c(NC(=O)c2c(NCc3ccc(C)o3)sc3c2CCCCC3)c1 | ? | · | ? | 25.1µM | ·
CCCC(=O)OCC(=O)Nc1ccc(N=Nc2ccccc2)cc1 | ? | – | ? | 10µM | –
CCCC(=O)C1=C(c2ccccc2)C(C#N)(C#N)C(C#N)=C1N | ? | – | ? | 28µM | –
Cc1cc(Nc2cccc(F)c2)nc(NCc2ccccc2)n1 | 15.8µM[quencher] | – | ? | – | –
NC(Cc1ccccc1)(C(=O)O)C(=O)O | · | · | · | · | –[7.66 µM]
Cn1c(=O)c2c(nc(N/N=C/c3ccc(OC(=O)c4ccco4)cc3)n2Cc2ccc(F)cc2)n(C)c1=O | 7.1µM[quencher] | – | – | ? | –
Cc1ccc(C=Nc2ccccc2C(N)=O)o1 | – | – | – | – | ?
O=C1c2ccccc2-c2cccc(NS(=O)(=O)c3ccc(C(F)(F)F)cc3)c21 | ? | – | – | ? | –
COc1ccc2c(Sc3ccccc3)c(C(=O)NCC(C)c3ccccc3)[nH]c2c1 (stereo not drawn) | – | · | – | – | ·
CCOc1ccccc1NC(=O)C1CCCN1S(=O)(=O)c1ccc2nc(-c3ccccc3)[nH]c2c1 (stereo not drawn) | 10µM[quencher] | · | ? | – | ·
Cc1ccc(Cl)cc1NC(=O)CN1C(=O)CSc2ccc(S(=O)(=O)N3CCCC3)cc21 | – | · | – | – | ·
O=c1c(C(c2ccc(Cl)cc2)c2c(O)nc3n(c2=O)CCCS3)c(O)nc2n1CCCS2 | – | – | ? | 11µM | ·
CCOc1cccc(CNc2ccc(O)cc2)c1OCc1ccccc1Cl | 10µM[quencher] | – | 11µM | 28µM | –
Cc1ccccc1C(=O)Nc1ccc(S(=O)(=O)N2CCC(c3nc4ccccc4s3)CC2)cc1 | – | · | – | – | ·
O=C(c1cc(-c2ccccc2O)on1)N1CCCCC1 | – | · | – | – | ·
CCOC(=O)C1CCN(C(=O)c2cc3ccc4ccc(C)[nH]c4c3n2)CC1 | – | · | – | ? | ·
CCOc1ccccc1Nc1ccnc2cc(Cl)ccc12 | – | – | – | – | –
O=C(NC1CC1)c1cc(=O)c2ccccc2o1 | – | – | – | – | –
CCCSCCCNC(=O)C1CCN(C(=O)c2cc3sccc3n2C)CC1 | – | · | – | – | ·
CCN(CC)CCCC(C)Nc1nc(C)cc(Nc2ccc3nc(C)cc(N)c3c2)n1 (stereo not drawn) | – | · | ? | ? | –
CCc1cccc(C)c1Nc1c(-c2cccc(O)c2)nc2sccn12 | 18µM[quencher] | · | – | ? | ·
COc1ccc(NCC(=O)N/N=C/c2cc([N+](=O)[O-])ccc2N2CCCC2)cc1 | ? | – | – | 11.2µM | –
